C diff growth: inhibitors of Clostridium difficile growth. Clostridium difficile clinical isolate growth, OD600, 24 h; active compounds read low. hit rate 0.25% among 86,000. growth activity, negative = inhibition, % at 16 µg/mL (by protocol);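 active means mean growth activity at or below -80% and every replicate also at or below -80%; inconclusive means mean at or below -80% but some replicate above -80%; inactive means mean growth activity above -80%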
Pf Dd2 growth: blocks growth of Plasmodium falciparum Dd2 parasites; P. falciparum Dd2 growth, SYBR Green, 72 h; active compounds read low; hit rate 2.3% among 94,000; activity change, % at 10 µM; AID 1159554; in the data active means activity change below about -80%; inconclusive means no clear call, values can overlap the other calls
T cruzi growth-1: inhibitors of T. cruzi proliferation; T. cruzi beta-gal in NIH3T3, GalScreen luminescence, 90 h; inhibition, % at 8.34 µM; hit rate 5.9% among 77,000;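 active means mean inhibition above about 93%, with at least 55% of replicates each passing it, limit read from the data, passing the limit was not always enough; inconclusive means only one of those two conditions holds; inactive means neither condition holds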
T cruzi growth-2: Trypanosoma cruzi proliferation inhibition; shares compounds with T cruzi growth-1; T. cruzi beta-gal in NIH3T3, GalScreen luminescence, 90 h; inhibition, % at 8.35 µM; hit rate 72% among 5,600; AID 651739;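 active means mean replicate inhibition above about 95% and at least 55% of replicates individually reaching it, limit read from the data; inconclusive means only one of the two criteria is met; inactive means neither criterion is met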
T cruzi growth-3: blocks T. cruzi growth in NIH3T3 host cells. shares compounds with T cruzi growth-1. T. cruzi beta-gal in NIH3T3, GalScreen luminescence, 90 h. inhibition, % at 2.09 µM. hit rate 21% among 5,600. AID 651740;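 active means mean inhibition above about 95%, with at least 55% of replicates also reaching it, limit read from the data; inconclusive means meets just one of the two conditions; inactive means meets neither condition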
3T3 cytotox: NIH/3T3 (mouse) viability loss. NIH/3T3 viability, CellTiter-Glo ATP luminescence, 90 h. AID 651742. hit rate 14% among 5,600. shares compounds with T cruzi growth-1. cytotoxicity (signal decrease), % at 8.35 µM;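 active means mean signal decrease across replicates above about 35% based on untreated-well scatter, with enough replicates individually passing, limit read from the data; inconclusive means no rule stated though some were filed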
NIH3T3 tox 2: kills mouse NIH/3T3 fibroblasts; shares compounds with T cruzi growth-1; NIH/3T3 viability, CellTiter-Glo ATP luminescence, 90 h; inhibition, % at 24.9 µM; hit rate 56% among 5,600; AID 651744;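 active means mean loss of cell viability signal at or above a set limit, and enough replicates individually reaching it; inconclusive means meets only the mean limit or only the replicate share; inactive means meets neither condition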
Large screens that a line does not name were inactive (follow-up assays come after a bar, where shown); ! = not confirmed by another sample. Shown are actives, neighbours in structure and some others; about 6.7% of the full set was active somewhere.

C[C@H](CO)N1C[C@H](C)[C@H](CN(C)S(=O)(=O)c2ccc(C#N)cc2)Oc2ncc(C#Cc3cccc(F)c3)cc2C1=O	none
CN(C)C(=O)c1cccc(-c2ccc3c(c2)[C@H]2[C@H](CCN2C(=O)c2ccccc2)[C@@H](CO)N3C)c1	T cruzi growth-1 102 | T cruzi growth-2 100 | T cruzi growth-3 inactive | 3T3 cytotox inactive | NIH3T3 tox 2 inactive
CN(C)CC(=O)Nc1ccc2c(c1)[C@@H]1C[C@@H](CC(=O)NCc3cccnc3)O[C@@H](CO)[C@@H]1O2	none
CCCNC(=O)Nc1ccc2c(c1)C(=O)N(C)C[C@@H](OC)[C@@H](C)CN(Cc1ccccn1)[C@H](C)CO2	none
C[C@@H]1CN([C@H](C)CO)C(=O)c2cc(C3=CCCCC3)cnc2O[C@H]1CN(C)Cc1cccc(F)c1	none
C[C@H](CO)N1C[C@H](C)[C@H](CN(C)C(=O)Nc2ccccc2)Oc2ncc(C#Cc3cccc(F)c3)cc2C1=O	none
C[C@H]1CN([C@@H](C)CO)S(=O)(=O)c2ccc(-c3ccccc3)cc2O[C@H]1CN(C)C(=O)c1ccc2c(c1)OCO2	none (no result: T cruzi growth-1)
CO[C@@H]1CN(C)C(=O)c2cc(NC(=O)c3cnccn3)ccc2OC[C@@H](C)N(CCc2ccccc2)C[C@H]1C	none (no result: C diff growth, T cruzi growth-1)
OC[C@@H]1[C@@H](c2ccc(-c3ccccc3)cc2)[C@H]2CN(Cc3cncnc3)CCCCN12	none
C[C@@H]1CN([C@@H](C)CO)S(=O)(=O)c2ccc(Br)cc2O[C@H]1CN(C)C(=O)C1CCCCC1	none
C[C@@H]1CN([C@@H](C)CO)C(=O)c2cccc(N(C)C)c2O[C@H]1CN(C)Cc1ccc(C(=O)Nc2ccccc2N)cc1	none
COc1ccc2c3c(n(C)c2c1)[C@H](CO)NCC31CN(C(=O)Nc2ccc(F)cc2F)C1	none (no result: T cruzi growth-1)
O=C(C[C@H]1C[C@@H]2c3cc(NC(=O)C4CCC4)ccc3O[C@@H]2[C@@H](CO)O1)NC1CCCCC1	none (no result: C diff growth)
C[C@@H]1CN([C@H](C)CO)C(=O)Cc2cc(NC(=O)Nc3cccc4ccccc34)ccc2O[C@H]1CN(C)Cc1ccccc1	none
O=C(C[C@H]1CC[C@H]2[C@@H](COC[C@H](O)CN2C(=O)Nc2ccc(Cl)c(Cl)c2)O1)NCc1ccncc1	C diff growth -97!, T cruzi growth-1 153 | T cruzi growth-2 110 | T cruzi growth-3 inactive | 3T3 cytotox inactive | NIH3T3 tox 2 inactive
COc1ccc(-c2ccc3c(c2)O[C@H](CN(C)C(=O)Nc2ccccc2F)[C@H](C)CN([C@@H](C)CO)S3(=O)=O)cc1	T cruzi growth-1 96 | T cruzi growth-2 105 | T cruzi growth-3 inactive | 3T3 cytotox inactive | NIH3T3 tox 2 72
Cc1ccc(S(=O)(=O)NCC[C@H]2CC[C@H](NC(=O)C3CCOCC3)[C@H](CO)O2)cc1	none
O=C(c1ccc2c(c1)OCO2)N1CC[C@@H]2[C@H]1c1cc(C#Cc3ccccc3)ccc1N[C@@H]2CO	T cruzi growth-1 93.1 | T cruzi growth-2 106.6 | T cruzi growth-3 inactive | 3T3 cytotox inactive | NIH3T3 tox 2 inactive
Cc1ccc(S(=O)(=O)Nc2ccc3c(c2)CC(=O)N([C@H](C)CO)C[C@@H](C)[C@@H](CN(C)Cc2ccc4c(c2)OCO4)O3)cc1	none
C[C@H]1CN([C@@H](C)CO)C(=O)Cc2cc(NC(=O)Cc3ccccc3)ccc2O[C@@H]1CN(C)Cc1ccc(-c2ccccc2)cc1	T cruzi growth-1 107 | T cruzi growth-2 113 | T cruzi growth-3 inactive | 3T3 cytotox inactive | NIH3T3 tox 2 73
C[C@@H]1CN([C@H](C)CO)C(=O)c2cc(NC(=O)Nc3cccc4ccccc34)ccc2O[C@H]1CN(C)Cc1ccc(Oc2ccccc2)cc1	T cruzi growth-1 112 | T cruzi growth-2 107 | T cruzi growth-3 inactive | 3T3 cytotox inactive | NIH3T3 tox 2 inactive
CC(C)NC(=O)NCC[C@H]1CC[C@@H](NS(=O)(=O)c2ccccc2)[C@H](CO)O1	none (no result: T cruzi growth-1)
CO[C@@H]1CN(C)C(=O)c2cc(NS(=O)(=O)c3cccc(F)c3)ccc2OC[C@@H](C)N(Cc2cc(F)ccc2F)C[C@@H]1C	T cruzi growth-1 99.9 | T cruzi growth-2 114.8 | T cruzi growth-3 inactive | 3T3 cytotox inactive | NIH3T3 tox 2 93.3
Cc1noc(C)c1S(=O)(=O)Nc1ccc2c(c1)CC(=O)N([C@@H](C)CO)C[C@@H](C)[C@H](CN(C)S(C)(=O)=O)O2	none
CCS(=O)(=O)Nc1ccc2c(c1)C(=O)N(C)[C@H]1CC[C@@H](CC(=O)NCCOC)O[C@H]1CO2	none (no result: Pf Dd2 growth)
COc1cccc(S(=O)(=O)Nc2ccc3c(c2)OC[C@H](C)N(Cc2ccccc2F)C[C@@H](C)[C@H](OC)CN(C)C3=O)c1	none (no result: C diff growth)
C[C@H]1CN([C@@H](C)CO)C(=O)Cc2cc(NS(=O)(=O)c3ccc(Cl)cc3)ccc2O[C@@H]1CN(C)Cc1ccc2c(c1)OCO2	T cruzi growth-1 107 | T cruzi growth-2 98 | T cruzi growth-3 inactive | 3T3 cytotox inactive | NIH3T3 tox 2 inactive
O=C(C[C@@H]1C[C@@H]2c3cc(NC(=O)Nc4ccc(C(F)(F)F)cc4)ccc3O[C@@H]2[C@@H](CO)O1)NCc1cc(F)ccc1F	none
COCC(=O)N1CCCCN2[C@@H](CO)[C@@H](c3ccc(-c4ccc(F)cc4)cc3)[C@@H]2C1	none
CN(C)C(=O)[C@@H]1[C@@H](CO)[C@@H]2Cn3c(cccc3=O)[C@H]1N2C(=O)c1ccccc1	none
CN1CCN(C(=O)C[C@@H]2CC[C@H]3[C@@H](COC[C@@H](O)CN3S(=O)(=O)c3cccc(F)c3)O2)CC1	none
Cc1ccc(S(=O)(=O)N2CC[C@@H]3[C@H]2c2cc(-c4ccc(C#N)cc4)ccc2N[C@@H]3CO)cc1	none
Cc1cc(C(=O)Nc2cccc3c2O[C@@H](CN(C)Cc2ccc(Oc4ccccc4)cc2)[C@H](C)CN([C@H](C)CO)C3=O)n(C)n1	T cruzi growth-1 104.5 | T cruzi growth-2 103.8 | T cruzi growth-3 inactive | 3T3 cytotox inactive | NIH3T3 tox 2 104.3
O=C(C[C@H]1CC[C@H]2[C@@H](COC[C@@H](O)CN2Cc2cccc(C(F)(F)F)c2)O1)NCc1ccc(Cl)cc1	T cruzi growth-1 125 | T cruzi growth-2 inactive | T cruzi growth-3 inactive | 3T3 cytotox inactive | NIH3T3 tox 2 87
CCS(=O)(=O)N1CCCCN2[C@H](CO)[C@H](c3ccc(-c4ccccc4F)cc3)[C@@H]2C1	T cruzi growth-1 96 | T cruzi growth-2 inactive | T cruzi growth-3 inactive | 3T3 cytotox inactive | NIH3T3 tox 2 inactive
C[C@@H]1CN([C@@H](C)CO)C(=O)c2cc(NC(=O)Nc3ccccc3)ccc2O[C@@H](C)CCCCO[C@H]1CN(C)Cc1ccncc1	none
C[C@H](CO)N1C[C@H](C)[C@@H](CN(C)S(=O)(=O)c2ccccc2F)Oc2ncc(C#Cc3ccccc3)cc2C1=O	none

Assay outcomes (PubChem)
